# In PubChem BioAssay (Tox21):
# A number with no mark means an inactive call. Inconclusive results are not listed. A call without a number means that no potency is given here. Calls of active or inactive are those of the source. Unless noted, calls follow the shape of the full dose curve.
# Columns and labels:
# [1] = target: Nuclear receptor subfamily 1 group I member 3 (Homo sapiens) (UniProt Q14994); experiment: qHTS assay to identify small molecule antagonists of the constitutive androstane receptor (CAR) signaling pathway (AID 1224838; active = well fitted curve in the direction sought with a large enough effect in the repeat runs; an effect the other way counts as inactive or inconclusive; also: nearly all actives have a fitted effect of over 40% in size)
# Summary of the method: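 HepG2 cells stably co-transfected with hCAR and a CYP2B6-2.2kb luciferase reporter were seeded 4 h before compound addition at 15 concentrations. Cells were stimulated with 50 nM CITCO (final) for 24 h at 37 C; luciferase luminescence was then read.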
# [2] = target: Acetylcholinesterase (Homo sapiens) (UniProt P22303); experiment: Acetylcholinesterase (AChE) small molecule antagonists: colormetric cell-based qHTS assay (AID 1347395); also: nearly all actives have a fitted effect of over 30% in size
# Summary of the method: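 SH-SY5Y cells attached overnight, exposed to compound 30 min at 37 C, then given DTNB/acetylthiocholine; after 90 min at 37 C, colorimetric thiocholine read gives cellular AChE activity.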
# [3] = target: Acetylcholinesterase (Homo sapiens) (UniProt P22303); experiment: Acetylcholinesterase (AChE) small molecule antagonists: enzyme-based qHTS assay (AID 1347397); settings: Potency: AChE enzyme activity inhibition; outcome: AChE enzyme activity inhibition; also: nearly all actives have a fitted effect of over 55% in size
# Summary of the method: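 Human recombinant acetylcholinesterase; substrate acetylthiocholine; thiocholine quantified with DTNB (colorimetric). Compound preincubation 30 min RT; reaction 10 min RT.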
# [4] = target: Acetylcholinesterase (Homo sapiens) (UniProt P22303); experiment: Acetylcholinesterase (AChE) small molecule antagonists: fluorescence cell-based qHTS assay (AID 1347398); settings: Potency: AChE activity; outcome: AChE activity; also: nearly all actives have a fitted effect of over 50% in size
# Summary of the method: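 Thiocholine generated from acetylthiocholine by SH-SY5Y cell AChE is detected with Thiolite Green (Ex/Em 490/520 nm) after 40 min at room temperature, following 30 min compound pretreatment at 37 C.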
# [5] = target: Acetylcholinesterase (Homo sapiens) (UniProt P22303); experiment: Acetylcholinesterase (AChE) small molecule antagonists: enzyme-based qHTS assay with human liver microsomes (AID 1347399); settings: Potency: qHTS inhibition; outcome: qHTS inhibition; also: nearly all actives have a fitted effect of over 60% in size
# Summary of the method: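 Recombinant human AChE (50 mU/mL in the enzyme mix) and human liver microsomes (0.25 mg/mL final) were preincubated with compound and NADPH (0.25 mg/mL final) for 30 min at 37 C. Acetylthiocholine/DTNB was then added; thiocholine was read colorimetrically after 10 min at room temperature.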
# [6] = qHTS assay to identify small molecule agonists of the estrogen related receptor (ERR) signaling pathway (AID 1224820; active = well fitted curve in the direction sought with a large enough effect in the repeat runs; an effect the other way counts as inactive or inconclusive; also: potency is read from the fitted curve at half-maximal effect)
# Summary of the method: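 Cells: ERR line from NTP, 2,000/well. Pre-incubation 6 h, 37 C/5% CO2. Compound (DMSO) pin transfer, 18 h 37 C. One-Glo, 30 min RT, luminescence.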
# [7] = qHTS assay to identify small molecule antagonists of the estrogen related receptor signaling pathway with the pleiotropic PPARgamma coactivator (PGC) cell viability counter screen (AID 1224822; active = well fitted curve in the direction sought with a large enough effect in the repeat runs; an effect the other way counts as inactive or inconclusive;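 also: viability read after 17.5 h compound exposure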)
# Summary of the method: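 PGC/ERR cells were seeded at 2,000 cells/well, rested 6 h at 37 C/5% CO2, then given compounds in DMSO by pin tool and incubated 17.5 h at 37 C. Viability came from CellTiter-Fluor fluorescence after 30 min.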
# [8] = qHTS assay to identify small molecule agonists of the estrogen related receptor signaling pathway with the pleiotropic PPARgamma coactivator (PGC) (AID 1224823; active = well fitted curve in the direction sought with a large enough effect in the repeat runs; an effect the other way counts as inactive or inconclusive; also: potency is read from the fitted curve at half-maximal effect)
# Summary of the method: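 Steps: plate PGC/ERR cells at 2,000 cells/well; incubate 6 h, 37 C/5% CO2; pin-transfer compounds (DMSO); incubate 18 h, 37 C; add One-Glo; 30 min RT; read luminescence.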
# [9] = target: Aromatase (Homo sapiens) (UniProt P11511); experiment: qHTS assay to identify aromatase inhibitors (AID 743083; active = well fitted curve in the direction sought with a large enough effect in the repeat runs; an effect the other way counts as inactive or inconclusive; also: nearly all actives have a fitted effect of over 55% in size; also: potency is read from the fitted curve at half-maximal effect)
# [10] = target: Aryl hydrocarbon receptor (Homo sapiens) (UniProt P35869); experiment: qHTS assay to identify small molecule that activate the aryl hydrocarbon receptor (AhR) signaling pathway (AID 743085; active = well fitted curve in the direction sought with a large enough effect in the repeat runs; an effect the other way counts as inactive or inconclusive;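 also: HG2L7.5c1 human HepG2 liver cells with stably integrated DRE-driven firefly reporter; nearly all actives have a fitted effect of over 15% in size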)
# Summary of the method: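 HepG2 cells stably carrying a 20-DRE firefly luciferase reporter (HG2L7.5c1) treated with compound for 24 hr at 37C. Luciferase read by ONE-Glo luminescence, with CellTiter-Fluor viability read first.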
# [11] = qHTS assay to identify small molecule agonists of H2AX (AID 1224845; active = well fitted activation curve with a large enough effect in the signal ratio in the repeat runs, not every such curve was filed as active; the % refers to the signal ratio)
# Summary of the method: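 Wild-type CHO-K1 cells plated overnight, then exposed 3 hr at 37C to compounds at 15 concentrations (0.76% DMSO). Lysed, then HTRF anti-pH2AX(S139)-cryptate/anti-H2AX-d2 detection after 24 hr at room temperature; emissions 665 and 620 nm.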
# [12] = qHTS assay to identify small molecule antagonists of the estrogen related receptor (ERR) signaling pathway (AID 1224819; active = well fitted curve in the direction sought with a large enough effect in the repeat runs; an effect the other way counts as inactive or inconclusive; also: nearly all actives have a fitted effect of over 50% in size; also: potency is read from the fitted curve at half-maximal effect)
# Summary of the method: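 ERR reporter cells were plated at 2,000 cells/well and left 6 h at 37 C/5% CO2 before pin-tool transfer of compounds in DMSO. After 18 h at 37 C, One-Glo was added and luminescence was read 30 min later at room temperature.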
# [13] = target: Glucocorticoid receptor (Homo sapiens) (UniProt P04150); experiment: qHTS assay to identify small molecule antagonists of the glucocorticoid receptor (GR) signaling pathway (AID 720692; active = well fitted inhibition curve with a large enough effect in the signal ratio in the repeat runs, not every such curve was filed as active; the % refers to the signal ratio)
# Summary of the method: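 GR-bla HeLa cells (beta-lactamase reporter under glucocorticoid response element) were pre-plated 4 h at 37 C, treated with compounds plus 5 nM dexamethasone (final) for 18 h, then read by LiveBLAzer B/G FRET fluorescence after 2 h.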
# [14] = qHTS assay to identify small molecule agonists of the estrogen related receptor (ERR) signaling pathway from Tox21 library (AID 1224849); settings: ERR reporter cell line, ONE-Glo luciferase, 18 h; at 92.4 µM (top of the series) unless noted; also: nearly all actives have a fitted effect of over 15% in size
# Summary of the method: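 ERR reporter cell line (NTP) seeded, rested 6 h at 37 C/5% CO2, then pinned with Tox21 compounds in DMSO. After 18 h at 37 C, ONE-Glo luciferase luminescence was read following 30 min at room temperature.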
# [15] = Caspase-3/7 induction in HepG2 cells by small molecules, qHTS assay (AID 1346978; active = well fitted curve in the direction sought with a large enough effect in the repeat runs; an effect the other way counts as inactive or inconclusive; also: nearly all actives have a fitted effect of over 15% in size)
# Summary of the method: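 Wild-type HepG2 cells (2,000/well) were settled 5 h at 37 C, 5% CO2, then exposed to compounds in DMSO for 17 h. Caspase-3/7 activity was read by luminescence 30 min after adding Caspase-Glo 3/7 reagent at room temperature.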
# [16] = qHTS assay for small molecule agonists of the p53 signaling pathway (AID 651631); also: nearly all actives have a fitted effect of over 15% in size
# Summary of the method: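 HCT-116 cells carrying a beta-lactamase reporter under p53 response elements were dosed with compound for 16 h at 37 °C. LiveBLAzer B/G FRET substrate was then added for 2 h at room temperature, and fluorescence intensity was read to detect pathway agonism.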
# Sequence of Aryl hydrocarbon receptor (Homo sapiens) (P35869 whole entry, looked up): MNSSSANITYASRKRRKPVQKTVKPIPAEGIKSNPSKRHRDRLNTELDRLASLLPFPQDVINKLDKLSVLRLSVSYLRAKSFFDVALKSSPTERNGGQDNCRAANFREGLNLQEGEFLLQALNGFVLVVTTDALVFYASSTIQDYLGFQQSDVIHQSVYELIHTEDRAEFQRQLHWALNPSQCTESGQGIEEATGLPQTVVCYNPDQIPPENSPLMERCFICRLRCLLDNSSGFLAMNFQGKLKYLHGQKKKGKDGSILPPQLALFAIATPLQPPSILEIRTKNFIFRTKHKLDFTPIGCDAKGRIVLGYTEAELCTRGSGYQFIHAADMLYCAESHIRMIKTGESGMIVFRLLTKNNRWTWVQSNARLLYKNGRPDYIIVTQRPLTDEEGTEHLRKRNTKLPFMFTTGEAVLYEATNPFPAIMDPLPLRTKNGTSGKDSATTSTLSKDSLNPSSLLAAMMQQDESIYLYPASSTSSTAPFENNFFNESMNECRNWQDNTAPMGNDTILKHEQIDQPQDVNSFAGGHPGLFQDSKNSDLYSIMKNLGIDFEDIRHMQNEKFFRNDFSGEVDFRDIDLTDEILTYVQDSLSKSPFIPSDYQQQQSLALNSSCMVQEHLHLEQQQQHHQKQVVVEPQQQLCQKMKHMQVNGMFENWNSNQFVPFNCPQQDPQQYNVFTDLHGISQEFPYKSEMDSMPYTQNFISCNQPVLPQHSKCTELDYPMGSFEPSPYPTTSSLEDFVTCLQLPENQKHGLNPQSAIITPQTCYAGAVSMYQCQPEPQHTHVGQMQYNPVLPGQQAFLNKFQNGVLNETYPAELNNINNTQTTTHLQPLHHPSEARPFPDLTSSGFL
# Sequence of Acetylcholinesterase (Homo sapiens) (P22303 whole entry, looked up): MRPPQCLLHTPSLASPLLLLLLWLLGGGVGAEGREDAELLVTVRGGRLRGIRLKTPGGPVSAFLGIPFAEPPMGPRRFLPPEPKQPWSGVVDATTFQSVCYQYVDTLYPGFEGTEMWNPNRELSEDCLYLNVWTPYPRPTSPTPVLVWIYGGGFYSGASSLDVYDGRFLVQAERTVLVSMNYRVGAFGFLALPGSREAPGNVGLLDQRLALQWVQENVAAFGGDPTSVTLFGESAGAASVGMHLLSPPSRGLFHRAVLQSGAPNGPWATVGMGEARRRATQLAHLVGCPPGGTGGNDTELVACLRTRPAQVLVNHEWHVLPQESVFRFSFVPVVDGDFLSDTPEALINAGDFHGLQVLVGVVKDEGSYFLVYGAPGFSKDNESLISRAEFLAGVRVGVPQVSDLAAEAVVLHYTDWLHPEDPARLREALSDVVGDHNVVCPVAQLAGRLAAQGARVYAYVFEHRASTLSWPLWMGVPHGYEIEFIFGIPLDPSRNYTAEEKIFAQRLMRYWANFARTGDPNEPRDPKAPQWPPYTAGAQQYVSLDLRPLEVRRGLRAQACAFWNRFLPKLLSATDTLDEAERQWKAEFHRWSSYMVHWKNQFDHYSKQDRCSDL
# Sequence of Aromatase (Homo sapiens) (P11511 whole entry, looked up): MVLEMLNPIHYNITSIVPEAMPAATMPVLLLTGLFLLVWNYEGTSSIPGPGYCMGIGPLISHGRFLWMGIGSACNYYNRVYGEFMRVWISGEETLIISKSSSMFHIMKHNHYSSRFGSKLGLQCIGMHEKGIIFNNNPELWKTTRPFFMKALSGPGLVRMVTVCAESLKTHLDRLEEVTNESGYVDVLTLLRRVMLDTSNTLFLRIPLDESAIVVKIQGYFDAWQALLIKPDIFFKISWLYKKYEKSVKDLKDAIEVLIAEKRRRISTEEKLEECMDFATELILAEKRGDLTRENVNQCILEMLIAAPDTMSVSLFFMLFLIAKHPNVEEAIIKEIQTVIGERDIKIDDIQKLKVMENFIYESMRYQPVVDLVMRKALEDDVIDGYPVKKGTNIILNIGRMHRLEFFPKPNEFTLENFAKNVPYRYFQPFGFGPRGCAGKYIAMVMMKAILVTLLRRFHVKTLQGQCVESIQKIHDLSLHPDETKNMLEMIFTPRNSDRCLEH
# Sequence of Glucocorticoid receptor (Homo sapiens) (P04150 whole entry, looked up): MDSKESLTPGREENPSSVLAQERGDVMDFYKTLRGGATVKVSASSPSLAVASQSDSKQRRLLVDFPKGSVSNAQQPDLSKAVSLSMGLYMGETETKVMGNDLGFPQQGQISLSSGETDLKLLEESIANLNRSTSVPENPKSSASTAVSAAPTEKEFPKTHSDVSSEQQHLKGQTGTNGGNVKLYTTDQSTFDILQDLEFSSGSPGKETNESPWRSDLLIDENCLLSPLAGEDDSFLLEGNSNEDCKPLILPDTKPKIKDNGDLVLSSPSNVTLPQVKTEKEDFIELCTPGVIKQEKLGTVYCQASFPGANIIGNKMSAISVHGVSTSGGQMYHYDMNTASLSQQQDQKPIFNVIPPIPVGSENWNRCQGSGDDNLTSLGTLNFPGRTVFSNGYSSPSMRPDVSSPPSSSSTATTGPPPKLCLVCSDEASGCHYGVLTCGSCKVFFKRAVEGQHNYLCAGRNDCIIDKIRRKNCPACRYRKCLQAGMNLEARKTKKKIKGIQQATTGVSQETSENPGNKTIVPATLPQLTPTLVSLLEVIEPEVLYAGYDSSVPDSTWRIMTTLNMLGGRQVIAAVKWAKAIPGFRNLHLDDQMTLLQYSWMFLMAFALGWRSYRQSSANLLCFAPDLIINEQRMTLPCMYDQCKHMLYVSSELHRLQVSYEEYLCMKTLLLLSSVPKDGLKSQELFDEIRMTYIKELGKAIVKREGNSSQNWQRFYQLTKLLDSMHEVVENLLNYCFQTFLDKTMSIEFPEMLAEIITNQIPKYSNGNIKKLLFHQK
# Sequence of Nuclear receptor subfamily 1 group I member 3 (Homo sapiens) (Q14994 whole entry, looked up): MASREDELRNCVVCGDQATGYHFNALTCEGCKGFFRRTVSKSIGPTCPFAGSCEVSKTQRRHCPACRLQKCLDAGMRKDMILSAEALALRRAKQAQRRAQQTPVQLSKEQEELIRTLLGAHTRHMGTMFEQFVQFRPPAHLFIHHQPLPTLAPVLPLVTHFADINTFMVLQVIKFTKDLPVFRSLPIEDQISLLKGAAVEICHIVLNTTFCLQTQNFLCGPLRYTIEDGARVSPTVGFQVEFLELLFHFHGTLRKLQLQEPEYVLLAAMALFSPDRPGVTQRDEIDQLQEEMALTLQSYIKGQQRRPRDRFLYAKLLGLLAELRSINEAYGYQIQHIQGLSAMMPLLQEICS
smiles,measurement,setting,value
CC1(C)[C@H](C(=O)OCc2cccc(Oc3ccccc3)c2)[C@@H]1C=C(Cl)Cl,Potency,[1],inactive
same,Potency,[2],inactive
same,Potency,[3],inactive
same,Potency,[4],inactive
same,Potency,[5],inactive
c1ccc(CCCN2CCN(CCOC(c3ccccc3)c3ccccc3)CC2)cc1,Potency,[6],inactive
same,Potency,[7],inactive
same,Potency,[8],inactive
CCCCCCCCCc1ccc(OCCOCCO)cc1,Potency,[9],21100 nM (active)
same,Potency,[10],inactive
same,Potency,[11],inactive
same,Potency,[2],inactive
same,Potency,[3],inactive
same,Potency,[4],inactive
same,Potency,[5],inactive
c1ccc2c(c1)[I+]c1ccccc1-2,Potency,[12],31 nM (active)
same,Potency,[6],inactive
same,Potency,[8],inactive
CNc1ccccc1,Potency,[13],inactive
same,Potency,[11],inactive
same,"activity change, positive = activation",[14],-1.42%
same,Potency,[2],inactive
same,Potency,[3],inactive
same,Potency,[4],inactive
same,Potency,[5],inactive
c1ccc2c(c1)ccc1ncccc12,Potency,[9],inactive
same,Potency,[10],inactive
same,"activity change, positive = activation",[14],-4.48%
same,Potency,[15],inactive
same,Potency,[2],inactive
same,Potency,[3],inactive
same,Potency,[5],inactive
CCCCCCCCCCCCCC(=O)O[C@@H]1[C@@H](C)[C@@]2(O)[C@@H](C=C(CO)C[C@@]3(O)C(=O)C(C)=C[C@@H]23)C2C(C)(C)[C@@]21OC(C)=O (some centres not stated),Potency,[12],inactive
same,Potency,[6],8.72 nM (active)
same,Potency,[8],6.71 nM (active)
Cc1cc([N+](=O)[O-])ccc1N,Potency,[16],inactive
same,Potency,[9],inactive
same,Potency,[10],inactive
same,Potency,[11],inactive
same,Potency,[15],inactive
same,Potency,[2],inactive
same,Potency,[3],inactive
same,Potency,[4],inactive
same,Potency,[5],inactive
O=C1OC(=O)c2c(Br)c(Br)c(Br)c(Br)c21,Potency,[9],inactive
same,Potency,[10],inactive
same,Potency,[11],inactive
same,Potency,[15],inactive
same,Potency,[2],inactive
same,Potency,[3],inactive
same,Potency,[4],inactive
same,Potency,[5],inactive
